Screening data as filed in PubChem.
CR mimetic SO: caloric restriction mimetics inhibiting age-related superoxide in yeast | S. cerevisiae aged cells, superoxide DHE fluorescence; stronger effect = lower value | superoxide response (% of plate mean), % at 10 µM | 330,000 compounds, 0.18% hits;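 active means superoxide response under a set limit, about three screen SD below normal, cut at about 65% in these data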;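 further: yeast aged for seven days with compound at 30 °C before DHE staining; 100% = average MFI of all compound-treated wells on the plate with controls excluded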
HTR5A ag ctr: counter-screen for OPRM1-OPRD1 agonists: human HTR5A agonism; P47898; activation, % at 9.3 µM; AID 504692; 340,000 compounds, 0.61% hits; HTR5A agonist assay, luminescence, cell-based; in the data active means activation mostly above about 9.5%, no sharp cut-off; inactive means mostly below about 7.6%;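 further: 0% = cells with vehicle only and 100% = reference agonist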
MOR-DOR ag: agonists of human mu-delta opioid receptor heterodimerization. activation, % at 9.3 µM. cells, OPRM1-OPRD1 heterodimerization, luminescence. 340,000 compounds, 0.3% hits. P35372+P41143; in the data active means activation above about 18%;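 further: 0% = vehicle-treated cells and 100% = reference agonist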
Target sequence (P35372 whole entry, looked up): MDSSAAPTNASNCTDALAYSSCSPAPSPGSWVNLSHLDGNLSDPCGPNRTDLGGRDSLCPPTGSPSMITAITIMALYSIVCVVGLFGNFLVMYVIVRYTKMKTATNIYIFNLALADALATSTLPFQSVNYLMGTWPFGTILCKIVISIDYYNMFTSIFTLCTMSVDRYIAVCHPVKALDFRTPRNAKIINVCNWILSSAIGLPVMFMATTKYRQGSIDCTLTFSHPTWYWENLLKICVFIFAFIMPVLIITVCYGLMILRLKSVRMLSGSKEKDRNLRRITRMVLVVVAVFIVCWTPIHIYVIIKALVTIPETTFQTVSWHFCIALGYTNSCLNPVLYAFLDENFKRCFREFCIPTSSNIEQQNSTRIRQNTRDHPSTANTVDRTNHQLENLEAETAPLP
Target sequence (P41143 whole entry, looked up): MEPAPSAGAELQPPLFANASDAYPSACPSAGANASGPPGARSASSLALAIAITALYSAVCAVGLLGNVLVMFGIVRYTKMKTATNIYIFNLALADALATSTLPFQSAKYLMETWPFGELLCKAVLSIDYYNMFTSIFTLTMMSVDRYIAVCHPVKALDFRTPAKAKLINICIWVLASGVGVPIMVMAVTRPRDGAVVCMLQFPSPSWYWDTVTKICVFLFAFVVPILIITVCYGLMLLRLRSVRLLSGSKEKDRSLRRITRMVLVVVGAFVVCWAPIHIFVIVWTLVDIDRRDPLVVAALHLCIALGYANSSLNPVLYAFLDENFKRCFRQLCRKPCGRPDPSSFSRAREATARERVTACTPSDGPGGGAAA
MOR-DOR inv ag: inverse agonist of human OPRM1-OPRD1 heterodimerization; P35372+P41143; cell-based MOR-DOR heterodimer luminescence, inverse agonism; inhibition, % at 9.3 µM; 340,000 compounds, 0.21% hits; AID 504357; in the data active means inhibition above about 22%, passing the limit was not always enough;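 further: 0% = cells with DMSO and 100% = wells without cells with DMSO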
PvdQ acylase: P. aeruginosa PvdQ acylase inhibition | purified PvdQ acylase, fluorescence plate reader | inhibition, % at 10 µM | 340,000 compounds, 0.063% hits; in the data active means inhibition above about 30%, passing the limit was not always enough;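 further: 0% = vehicle neutral wells and 100% = reference inhibitor wells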
HTR5A inv ag: inverse agonist of human HTR5A in OPRM1-OPRD1 counter-screen. P47898. HTR5A cell line, luminescence, inverse agonism. inhibition, % at 9.3 µM. 340,000 compounds, 0.083% hits; in the data active means inhibition mostly above about 23%, no sharp cut-off; inactive means mostly below about 18%;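 further: 0% = cells with DMSO and 100% = no-cell wells with DMSO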
* hit, by the source's call; x = no result shown. Only some compounds are listed: those with a hit (about 1.3% of all), similar ones and a draw of the others.

SMILES | CR mimetic SO | HTR5A ag ctr | MOR-DOR ag | MOR-DOR inv ag | PvdQ acylase | HTR5A inv ag
COc1cccc(/C=N/NC(=O)CCn2c3ccccc3c3ccccc32)c1 | 92.1 | 11.6* | 3.7 | -23.1 | -1.6 | -21.4
CCOC(=O)c1cc(CNC(=O)c2c(C)oc3c2CCCC3)c(C)o1 | 99.3 | 11.2* | 1.0 | -5.6 | 2.5 | -2.9
N#CC(c1ccc(Cl)nn1)c1ccc(Cl)cc1Cl (stereo unspecified) | 94.5 | -2.2 | 0.0 | 0.0 | 113.8* | -10.2
CC(C)(C)c1cc(O)c(C(C)(C)C)cc1O | 52.0* | x | x | x | x | x
Cn1cc(Br)c(-c2cccc(N3C(=O)CCCC3=O)c2)n1 | 87.6 | 1.5 | -2.2 | 10.7 | 8.7 | 6.6
Cc1cc2sc(NC(=O)c3ccco3)nc2cc1Cl | 105.5 | 1.3 | 5.5 | -27.6 | -11.2 | -4.9
CC(CC(=O)N(C)c1c(N)n(Cc2ccccc2)c(=O)[nH]c1=O)c1ccccc1 (stereo unspecified) | 94.0 | 1.6 | -1.2 | 7.9 | -11.5 | -6.2
O=c1c2sc(-c3ccccc3)cc2nc2n1CCCCC2 | 100.9 | -3.4 | -2.7 | 13.5 | -20.6 | -24.8
CC(=O)c1ccc(N=C2C(=O)Nc3ccccc32)cc1 | 103.7 | -2.4 | -10.6 | 52.9* | 11.3 | 9.0
O=C(NCC1COc2ccccc2O1)c1cn(Cc2ccc(F)cc2)nn1 (stereo unspecified) | 107.3 | 12.9* | -0.4 | 2.5 | 10.3 | -42.4
c1ccc(CN2CCC(N3CCN(Cc4ccc5c(c4)OCO5)CC3)CC2)cc1 | 102.6 | -1.2 | -0.3 | 1.6 | -0.4 | 3.4
O=C(O)c1cccc(N2C(=O)C3CC=C(Cl)CC3C2=O)c1 (stereo unspecified) | 93.3 | 11.0* | -1.1 | 5.9 | 3.8 | -30.4
O=C1C2C3CCC(C3)C2C(=O)N1c1ccc(OS(=O)(=O)c2ccccc2)cc1 (stereo unspecified) | 106.1 | 12.7* | 2.6 | -12.8 | 2.0 | -2.1
CC(C)CC(=O)Nc1cc2nn(-c3ccccc3)nc2cc1Cl | 79.9 | 9.1* | -0.4 | 1.8 | -18.2 | 10.4
CC(=O)NC12CC3CC(C1)CC(C(=O)N1CCN(S(=O)(=O)c4ccc(Cl)s4)CC1)(C3)C2 | 83.3 | 11.3* | -1.2 | 6.2 | -19.1 | -4.9
COc1ccc(OC)c(S(=O)(=O)N2CCC3(CC2)CC(=O)c2ccccc2O3)c1 | 93.2 | -1.9 | -1.1 | 7.3 | -15.7 | 5.0
CCN(CC)CCN(C(=O)c1ccc2c(c1)OCCO2)c1nc2ccc(C)cc2s1 | 107.7 | 3.9 | 1.4 | -7.5 | 1.3 | 0.4
O=C(O)CNS(=O)(=O)Cc1ccccc1 | 108.5 | 0.8 | -2.1 | 11.2 | -13.5 | 0.6
COC(=O)c1ccccc1N1C(=O)C2C(C1=O)C1C=CC2C12CC2 (stereo unspecified) | 57.4* | 2.0 | 0.1 | -0.6 | 13.7 | -7.0
COc1ccc(C(=O)C2CCCN(C(=O)c3ccc4nccnc4c3)C2)c(C)c1 (stereo unspecified) | 90.9 | 0.6 | -2.8 | 14.8 | -7.1 | -2.4
NS(=O)(=O)c1cnccc1Oc1cccc(Cl)c1 | 88.8 | 3.5 | -1.6 | 7.8 | -18.1 | -23.3
COc1ccc(NS(=O)(=O)c2ccc(OC)c(OC)c2)cc1OC | 96.4 | 5.5 | 0.2 | -1.5 | -11.4 | -14.8
CCOCCCN(C(=O)Cn1nnc(-c2ccc(C)o2)n1)C(C(=O)NCC1CCCO1)c1ccc(F)cc1 (stereo unspecified) | 95.3 | 5.8 | -3.0 | 15.4 | 5.0 | 12.3
COc1ccccc1-n1c(=S)sc2c(=O)n(Cc3ccco3)c(SC)nc21 | 104.7 | 10.2* | 1.3 | -7.1 | 11.1 | -12.2
O=C(O)/C=C/c1cn(-c2ccccc2)nc1-c1cc2ccccc2oc1=O | 61.2* | 0.2 | -1.6 | 8.9 | 5.4 | -0.6
SMILES | CR mimetic SO | HTR5A ag ctr | MOR-DOR ag | MOR-DOR inv ag | PvdQ acylase | HTR5A inv ag
Cc1ccc2nc(N(CCN(C)C)C(=O)c3ccc4c(c3)OCCO4)sc2c1 | 98.1 | 13.6* | -2.4 | 13.2 | -17.2 | -40.1
Cc1cc(Cl)ccc1Oc1ncc(CN2CCN(c3ccccc3)CC2)s1 | 104.8 | 2.6 | 1.1 | -6.3 | -8.2 | -22.8
CCOc1cccc2sc(N(CCN(C)C)C(=O)/C=C/c3cccs3)nc12 | 110.3 | 13.1* | 2.1 | -10.5 | -3.1 | -45.7
O=C(Cn1cnc2ccccc2c1=O)NC1CCS(=O)(=O)C1 (stereo unspecified) | 106.5 | -5.7 | -0.9 | 5.5 | -6.2 | 17.2
CCOC(=O)[C@H]1[C@H]2COc3cc(OC)ccc3[C@@H]2N2C(=O)c3c(C)cc(C)cc3NC(=O)[C@@]12C | 100.9 | -2.4 | 1.5 | -8.2 | 1.3 | 6.1
COc1cc2sc(NC(=O)c3ccco3)nc2cc1Cl | 106.7 | 9.9* | 2.8 | -13.1 | 0.8 | -38.6
COc1ccc(C2Nc3ccccc3C(=O)N2c2ccccc2)cc1COc1ccccn1 (stereo unspecified) | 99.0 | 4.8 | -2.0 | 9.4 | -12.6 | 11.2
Cc1[nH]c2ccc(-c3nnc(SCC(=O)c4ccccc4F)o3)cc2c1C | 136.8 | 12.5* | 2.2 | -12.5 | -15.4 | -3.3
Cc1cnc(CNC(=O)CC2C(=O)NCCN2Cc2cccc(F)c2F)cn1 (stereo unspecified) | 100.2 | -2.0 | -2.0 | 10.5 | -10.4 | 7.5
Cc1cc(C)nc(N(C#N)Cc2ccc(Cl)cc2)n1 | 88.5 | -0.2 | -0.4 | 1.7 | 35.7* | 0.4
CS(=O)(=O)c1ccc(C(=O)Nc2nc(-c3ccco3)c(-c3ccco3)s2)cc1 | x | 44.5* | 1.4 | -7.5 | 6.6 | -108.9
O=C(O)CCc1nc(-c2ccc(Cl)cc2)no1 | 128.9 | -0.3 | -2.8 | 13.9 | 35.5* | 0.7
CCOc1ccc2noc3c2c1C(=O)c1ccccc1-3 | 118.1 | -5.0 | 10.6 | -62.6 | -6.6 | 9.2
CC(C)N(CC(N)=O)C(=O)c1sc2cc(F)ccc2c1Cl | 89.6 | 13.2* | 0.8 | -3.4 | 7.2 | -22.3
Cc1ccc(NC(=O)C2CCCN(S(=O)(=O)c3ccc4[nH]c(=O)ccc4c3)C2)c(C)c1 (stereo unspecified) | 116.1 | -5.0 | -0.2 | 1.1 | -10.8 | 13.7
O=C(COC(=O)c1cnccn1)c1ccc([N+](=O)[O-])cc1 | 82.7 | -2.2 | -4.2 | 22.0 | -5.6 | -19.9
COc1ccccc1-n1c(SCC(=O)NCC2CCCO2)nc2c([nH]c3ccccc32)c1=O (stereo unspecified) | 101.5 | -11.6 | -8.1 | 44.7* | -1.0 | 37.8*
CCCN(CC(=O)Nc1ccccc1C)C(=O)c1ccc(C(=O)c2ccccc2)cc1 | 95.0 | 6.8 | 1.8 | -11.6 | 1.3 | -20.5
COc1ccccc1NS(=O)(=O)c1cc(C)ccc1C | 102.0 | 1.3 | 0.1 | -0.8 | 3.0 | -40.0
COc1cc(C#Cc2c(-c3cncn3C)n(C)c3ccc(-c4cnc(OC)nc4)cc23)cc(OC)c1 | 116.0 | 12.3* | 1.0 | -5.2 | -9.6 | -44.1
COc1ccc(-c2sc3cc4c(cc3c2C#Cc2ccc(N)cc2)OCO4)cc1 | 100.0 | 1.7 | -0.1 | 0.6 | -23.5 | -3.9
CCCN(CCC)Cc1cc(=O)oc2cc3c(cc12)CCC3 | 94.2 | 0.3 | 2.0 | -10.6 | -8.3 | -7.5
